Here are results for 16 compounds from PubChem BioAssay AID588692 (Broad Institute, 2011).

About 830 (0.23%) of roughly 360,000 compounds were called active. This excerpt belongs to a sample that is enriched for actives. A number with no mark means an inactive call.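 The calls were made as follows: active = mean luciferase reporter signal, scaled so untreated is 0 and the glycosylation-blocking control 100, at or above a set limit in every replicate; inconclusive = mean reaches the limit but not every replicate does; inactive = mean below the limit.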

The nature of this experiment: D54 reporter luminescence gain compounds – D54 ERlucT cells, set 2, N-linked glycosylation inhibitor project, primary screen (AID 588692).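 Also: luciferase carries N-glycosylation sites so blocking glycosylation raises the light; 0% = median of neutral control wells and 100% = median of 100 nM tunicamycin wells.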 Particulars: D54 ERlucT glycosylation luciferase reporter, 24 h; at 12.5 µM; hits give high values; percent of 100 nM tunicamycin response.
In the case of `CCCNC(=O)C1(C)CCCN(C(=O)c2cccc(OC(C)=O)c2C)C1` (stereo unspecified), the reporter increase is -0.136%.

Take `Cc1ccc(C(=O)Nc2ccc(NC(=O)c3cccs3)cc2)c(C)c1`: the reporter increase was 47.6% (active).

Consider `O=C(Nc1ccc(Cl)cc1)C1Cc2c(-c3ccc4c(c3)OCO4)ccnc2O1` (stereo unspecified), for which the reporter increase was 1.69%. For `CCN(C(=O)c1cc([N+](=O)[O-])ccc1NCc1cccnc1)c1ccccc1`, the reporter increase is -2.09%. `COCCCn1c(SCC(=O)Nc2oc(C)c3c(C)n[nH]c(=O)c23)nc2sc3c(c2c1=O)CCC3`: the reporter increase is 4.94%. Consider `O=C(NCCCn1ccnc1)c1cc(-c2ccccc2)on1`, for which the reporter increase was 86.5% (active).

On to `COc1ccccc1CNC(=O)CNC(=O)c1cn(-c2ccccc2OC)c(=O)c2ccccc12`, for which the reporter increase is 1.89%. On to `COc1ccccc1-c1nnc2n1N=C(c1ccc(OC(F)F)c(OCC3CC3)c1)CS2`, for which the reporter increase is 5.65%.

As to `O=C1C(C=NCC2CCCO2)=C(O)c2ccccc21` (stereo unspecified), the reporter increase is -4.51%.

Consider `O=C(c1ccc(N2CCCC2=O)cc1)N1CCN(c2ccc(C(F)(F)F)cc2[N+](=O)[O-])CC1`, for which the reporter increase was -1.99%.

For `Cn1c(=O)n(C)c2cc(NS(=O)(=O)c3ccc(F)cc3)ccc21`, the reporter increase is 27.7% (active). Take `CCCNC(=O)C1(C)CCCN(C(=O)c2oc3ccccc3c2C)C1` (stereo unspecified): the reporter increase was -0.622%. To `O=C(CN1C(=O)NC2(CCc3ccccc32)C1=O)NC1CCCCC1` (stereo unspecified) belongs 3.09%.

For `CC[C@H]1OC(=O)[C@H](C)[C@@H](O[C@H]2C[C@@](C)(OC)[C@@H](O)[C@H](C)O2)[C@H](C)[C@@H](O[C@@H]2O[C@H](C)C[C@H](N(C)C)[C@H]2O)[C@](C)(O)C[C@@H](C)[C@@H]2N[C@@H](COCCOC)O[C@H]([C@H]2C)[C@]1(C)O`, the reporter increase was 0.0685%. For the compound `O=C1CN(C(=O)COC(=O)C2CC(=O)N(Cc3ccco3)C2)c2ccccc2N1` (stereo unspecified), the reporter increase was 1.95%. On to `O=C(COc1ccc(Cl)cc1)Nc1ccc2oc(=O)ccc2c1`, for which the reporter increase is -2%.
